In PubChem BioAssay (EPA / NIEHS) one finds AC50 and outcome data, which are given here for 35 molecules.

Inconclusive results are not listed. Some compounds were tested as several samples or in several runs, with calls that do not always agree. Calls of active or inactive are those of the source. The calls were made as follows: active = hit-call score of the fitted dose curve at least 0.9, where 1 is the maximum; inconclusive = response in the unintended direction; inactive = score below 0.9.

Peroxisome proliferator-activated receptor gamma (Homo sapiens), sequence (P37231 whole entry, looked up): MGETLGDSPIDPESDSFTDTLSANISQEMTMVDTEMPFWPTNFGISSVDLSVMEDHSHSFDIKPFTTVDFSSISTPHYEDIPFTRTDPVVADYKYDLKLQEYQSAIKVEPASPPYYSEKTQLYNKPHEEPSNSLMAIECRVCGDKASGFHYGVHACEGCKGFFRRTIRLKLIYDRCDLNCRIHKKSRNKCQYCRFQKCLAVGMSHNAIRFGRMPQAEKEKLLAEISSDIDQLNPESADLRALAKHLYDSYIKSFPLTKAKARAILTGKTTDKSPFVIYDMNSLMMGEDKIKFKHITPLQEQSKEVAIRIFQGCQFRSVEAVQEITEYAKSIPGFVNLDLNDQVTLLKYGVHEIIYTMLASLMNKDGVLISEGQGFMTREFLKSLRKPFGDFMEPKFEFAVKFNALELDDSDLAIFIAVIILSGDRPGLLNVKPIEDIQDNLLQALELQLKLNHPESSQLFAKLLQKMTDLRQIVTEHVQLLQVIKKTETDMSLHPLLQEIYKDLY
Nuclear receptor subfamily 1 group I member 2 (Homo sapiens), sequence (O75469 whole entry, looked up, the tested form may be a part): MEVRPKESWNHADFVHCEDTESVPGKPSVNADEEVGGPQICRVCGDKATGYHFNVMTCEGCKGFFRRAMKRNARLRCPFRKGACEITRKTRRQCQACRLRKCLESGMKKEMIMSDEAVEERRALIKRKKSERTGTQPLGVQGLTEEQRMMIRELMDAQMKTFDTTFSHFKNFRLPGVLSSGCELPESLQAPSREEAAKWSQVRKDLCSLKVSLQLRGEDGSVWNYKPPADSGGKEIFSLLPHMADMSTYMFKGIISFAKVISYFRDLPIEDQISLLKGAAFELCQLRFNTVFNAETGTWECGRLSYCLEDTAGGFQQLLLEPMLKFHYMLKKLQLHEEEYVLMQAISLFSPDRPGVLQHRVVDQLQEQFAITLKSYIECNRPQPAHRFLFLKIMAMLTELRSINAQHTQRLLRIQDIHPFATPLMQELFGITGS

The target in the first assay is Peroxisome proliferator-activated receptor gamma (Homo sapiens) (UniProt P37231). As to the kind of experiment: ATG_PPARg_TRANS: Attagene TRANS-FACTORIAL HepG2 Assay for human Peroxisome Proliferator-activated Receptor-gamma (PPARg) (AID 2283007). In a few lines:
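Multiplexed reporter transcription units in HepG2, 24 h dosing, reporter transcripts quantified by fluorescent RT-PCR and capillary electrophoresis. Increase over DMSO scored.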
In the case of `C#CCC1=C(C)C(OC(=O)C2C(C=C(C)C)C2(C)C)CC1=O` (centres undefined), the AC50 was 28 µM (active).
`N#CSCSC#N`: the molecule was classed as inactive.
Still for that read-out and setting: the entry for `CN(C)NC(=O)CCC(=O)O` is “inactive”; for `CCOC(=O)COc1cc(-c2nn(C)c(OC(F)F)c2Cl)c(F)cc1Cl` it is “inactive”.
On to `Cc1nn(-c2cc(NS(C)(=O)=O)c(Cl)cc2Cl)c(=O)n1C(F)F`, for which the AC50 was 28 µM (active).
The same measure, in the same setting: for `CCCOCC(=Nc1ccc(Cl)cc1C(F)(F)F)n1ccnc1` the value was 1.36 µM (active).
`CN1COCN(Cc2cnc(Cl)s2)C1=N[N+](=O)[O-]`: the outcome was inactive.
Same read-out and setting: for `CCCCOC(=O)c1ccccc1C(=O)O` the value was “inactive”; for `CCNc1nc(Cl)nc(NC(C)(C)C#N)n1`, “inactive”.
Turning to `CON=C(C(=O)OC)c1ccccc1CON=C(C)c1cccc(C(F)(F)F)c1`, the AC50 is 50 µM (active).
With `CCCCN(CC)c1c([N+](=O)[O-])cc(C(F)(F)F)cc1[N+](=O)[O-]`, the molecule was classed as inactive.
On to `CSc1nc(NC(C)C)nc(NC(C)C)n1`, for which the AC50 was 47.6 µM (active).
Same read-out and setting: for `Cc1cc(C2CC2)nc(Nc2ccccc2)n1` the value was 50 µM (active).
In the case of `O=[N+]([O-])c1cc(C(F)(F)F)c(Cl)c([N+](=O)[O-])c1Nc1ncc(C(F)(F)F)cc1Cl`, the AC50 is 0.651 µM (active) and the molecule was classed as inactive.
For the molecule `CCC(=O)Nc1ccc(Cl)c(Cl)c1`, the molecule was called inactive.
Regarding `COP(=O)(OC)C(O)C(Cl)(Cl)Cl` (centres undefined), the AC50 was 72.2 µM (active).
Consider `CC(C1CC1)C(O)(Cn1cncn1)c1ccc(Cl)cc1` (centres undefined), for which the molecule was called inactive.
Still for that read-out and setting: the entry for `CN(C)C(=O)Nc1cccc(C(F)(F)F)c1` is “inactive”; for `CC(Oc1cccc(Cl)c1)C(=O)O` (centres undefined) it is “inactive”; for `CNC(=O)Oc1cccc2c1OC(C)(C)O2` it is “inactive”.
Take `CCCCSP(=O)(SCCCC)SCCCC`: the AC50 is 30.5 µM (active).
Turning to `CCOP(=S)(OCC)SCCSCC`, the outcome was inactive.
The same measure, in the same setting: the entry for `C=C(C)[C@H]1Cc2c(ccc3c2O[C@@H]2COc4cc(OC)c(OC)cc4[C@@H]2C3=O)O1` is “inactive”; for `CCCSP(=O)(OCC)Oc1ccc(Br)cc1Cl` (centres undefined) it is “inactive”.
Still for that read-out and setting: the entry for `CCOP(=S)(OCC)Oc1ccc2c(C)c(Cl)c(=O)oc2c1` is “inactive”; for `CN(C)[C@@H]1C(=O)C(C(N)=O)=C(O)[C@@]2(O)C(=O)C3=C(O)c4c(O)cccc4[C@@](C)(O)[C@H]3[C@H](O)[C@@H]12` it is “inactive”.
On to `C[Si](Cn1cncn1)(c1ccc(F)cc1)c1ccc(F)cc1`, for which the AC50 was 48.5 µM (active).
Consider `CNC(=O)ON=C(C)SC`, for which the outcome was inactive.
With `CCOC(=O)CC(SP(=O)(OC)OC)C(=O)OCC` (centres undefined), the AC50 is 28.7 µM (active).
Take `CCCCOC(=O)[C@@H](C)Oc1ccc(Oc2ccc(C#N)cc2F)cc1`: the molecule was classed as inactive.
As to `COc1ccc(C(=CC(=O)N2CCOCC2)c2ccc(Cl)cc2)cc1OC`, the result was inactive.
The same measure, in the same setting: for `CNC(=O)ON=C(SC)C(=O)N(C)C` the value was “inactive”.
Take `O=C(O)c1cc(Oc2ccc(C(F)(F)F)cc2Cl)ccc1[N+](=O)[O-]`: the AC50 is 37.1 µM (active).

The target in the next assay is Nuclear receptor subfamily 1 group I member 2 (Homo sapiens) (UniProt O75469). Put plainly: ATG_PXR_TRANS: Attagene TRANS-FACTORIAL HepG2 Assay for human Pregnane X Receptor (PXR) (AID 2283008). In outline:
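HepG2 transfected (FuGene 6) with GAL4-UAS reporter units + PXR-Gal4 chimera; dosed 24 h. Total RNA → oligo(dT) RT → PCR → 6-FAM primer extension → HpaI cut → CE. Gain-of-signal vs DMSO.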
Regarding `C#CCC1=C(C)C(OC(=O)C2C(C=C(C)C)C2(C)C)CC1=O` (centres undefined), the AC50 is 3.12 µM (active).
For the molecule `N#CSCSC#N`, the outcome was inactive.
In the case of `CCOC(=O)COc1cc(-c2nn(C)c(OC(F)F)c2Cl)c(F)cc1Cl`, the AC50 is 29.6 µM (active).
Consider `Cc1nn(-c2cc(NS(C)(=O)=O)c(Cl)cc2Cl)c(=O)n1C(F)F`, for which the AC50 was 28.9 µM (active).
Take `CCCOCC(=Nc1ccc(Cl)cc1C(F)(F)F)n1ccnc1`: the molecule was called inactive.
Same read-out and setting: for `Nc1nc(N)nc(NC2CC2)n1` the value was “inactive”; for `CON=C(C(=O)OC)c1ccccc1CON=C(C)c1cccc(C(F)(F)F)c1`, “inactive”.
On to `CCCCN(CC)c1c([N+](=O)[O-])cc(C(F)(F)F)cc1[N+](=O)[O-]`, for which the AC50 is 14.4 µM (active).
`CSc1nc(NC(C)C)nc(NC(C)C)n1`: the AC50 is 18.4 µM (active).
On to `Cc1cc(C2CC2)nc(Nc2ccccc2)n1`, for which the molecule was classed as inactive.
Consider `O=[N+]([O-])c1cc(C(F)(F)F)c(Cl)c([N+](=O)[O-])c1Nc1ncc(C(F)(F)F)cc1Cl`, for which the AC50 is 2.86 µM (active) and the molecule was classed as inactive.
Regarding `CCC(=O)Nc1ccc(Cl)c(Cl)c1`, the outcome was inactive.
On the same count and under the same terms, for `COP(=O)(OC)C(O)C(Cl)(Cl)Cl` (centres undefined) the value was “inactive”; for `CC(C1CC1)C(O)(Cn1cncn1)c1ccc(Cl)cc1` (centres undefined), “inactive”; for `CN(C)C(=O)Nc1cccc(C(F)(F)F)c1`, “inactive”.
Same read-out and setting: for `CC(Oc1cccc(Cl)c1)C(=O)O` (centres undefined) the value was “inactive”; for `CC(C)N(C(=O)SCC(Cl)=C(Cl)Cl)C(C)C`, “inactive”.
Still for that read-out and setting: for `CNC(=O)Oc1cccc2c1OC(C)(C)O2` the value was “inactive”.
Take `CCCCSP(=O)(SCCCC)SCCCC`: the result was inactive.
The same measure, in the same setting: for `CCOP(=S)(OCC)SCCSCC` the value was “inactive”; for `C=C(C)[C@H]1Cc2c(ccc3c2O[C@@H]2COc4cc(OC)c(OC)cc4[C@@H]2C3=O)O1`, “inactive”; for `CCCSP(=O)(OCC)Oc1ccc(Br)cc1Cl` (centres undefined), “inactive”.
With `CCOP(=S)(OCC)Oc1ccc2c(C)c(Cl)c(=O)oc2c1`, the AC50 is 3.94 µM (active).
`CN(C)[C@@H]1C(=O)C(C(N)=O)=C(O)[C@@]2(O)C(=O)C3=C(O)c4c(O)cccc4[C@@](C)(O)[C@H]3[C@H](O)[C@@H]12`: the result was inactive.
The same measure, in the same setting: the entry for `C[Si](Cn1cncn1)(c1ccc(F)cc1)c1ccc(F)cc1` is “inactive”.
In the case of `CNC(=O)ON=C(C)SC`, the result was inactive.
Still for that read-out and setting: for `CCCCOC(=O)[C@@H](C)Oc1ccc(Oc2ccc(C#N)cc2F)cc1` the value was “inactive”.
On the same count and under the same terms, for `COc1ccc(C(=CC(=O)N2CCOCC2)c2ccc(Cl)cc2)cc1OC` the value was “inactive”; for `O=C(O)c1cc(Oc2ccc(C(F)(F)F)cc2Cl)ccc1[N+](=O)[O-]`, “inactive”.
